Results filed as inconclusive are left out. Activity calls are given as the source filed them. Calls come from the whole dose curve.

Our source for the RFP activity, outcome and ratio activity values is PubChem BioAssay AID1498 (National Center for Advancing Translational Sciences (NCATS), 2009).

A short description of this experiment: Confirmation Concentration-Response Assay for Modulators of Lamin A Splicing. The note with it: RFP activity: RFP channel at top concentration, at 46.1 µM; ratio activity: GFP/RFP ratio at top concentration, at 46.1 µM. Put shortly:
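Splicing correction read as ratio of GFP (500-530 nm) to DsRed2 (575-640 nm) object intensity by Acumen cytometry, after 48 h compound treatment of stable HeLa reporter cells (600/well) in 2% FBS medium.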

On to `Cc1cc(/C=N/n2cnnc2)c(C)n1-c1cccc(C(=O)O)c1`, for which the RFP activity was -18.9%, the outcome was inactive and the ratio activity is -3.02%.
For `O=C(CCCN1CC=C(n2c(=O)[nH]c3ccccc32)CC1)c1ccc(F)cc1`, in that order: -6.45%, “inactive” and -13.7%.
For `O=C(Nc1ccc(F)cc1)c1nc[nH]c1C(=O)Nc1ccccc1[N+](=O)[O-]`, in that order: -25.1%, “inactive” and -10.8%.
On the same counts, the results for `Cc1nc2ccc(NC(=O)c3ccc(Cl)c(S(=O)(=O)N(C)c4ccccc4)c3)cc2s1` are -26.7%, “inactive” and -11.5%.
For the compound `COc1ccc(C=C(c2nc3ccccc3s2)c2nc3ccccc3s2)cc1O`, the RFP activity was -2.53%, the outcome was inactive and the ratio activity was -10.5%.
